According to ChEMBL document CHEMBL4888484, “Replenishing the malaria drug discovery pipeline: Screening and hit evaluation of the MMV Hit Generation Library 1 (HGL1) against asexual blood stage Plasmodium falciparum ,using a nano luciferase reporter read-out” (2022):
About 540 (0.36%) of roughly 150,000 compounds showed an effect of 50% or more. This is one part of a sample in which strong results are shown more often than they occur.

test system: Plasmodium falciparum; test: Primary screen in NF54 nanoGlo assay, in single point, at 2uM, 72h; a lower Z score goes with more inhibition; format: functional, Erythrocyte; conditions: timepoint 72 hour

| SMILES | % Inhibition | Z score |
| --- | --- | --- |
| CC1=C(C(=O)N2C[C@H]3CC=CC[C@H]3C2)C(C)NC(=O)N1 (stereo not given in full) | -13% | 2.39 |
| Cn1nc(N2CC[C@H](NC(=O)C3CCCCC3)C2)ccc1=O | -6% | 0.81 |
| CC(C)Cn1cccc(C(=O)Nc2cn(C)nc2-c2ccco2)c1=O | -9% | 1.12 |
| CNC(=O)c1[nH]nc2c1CN(CC(=O)Nc1cccc(C)c1C)CC2 | -5% | 0.76 |
| c1cc(N2CC[C@]3(CCOC3)C2)c2sccc2n1 | -10% | 1.52 |
| O=C1NC(c2ccc(NC(=O)c3cccc4ccccc34)cc2)(c2ccc(NC(=O)c3cccc4ccccc34)cc2)c2ccccc21 | 23% | -3.32 |
| COc1ccc(-c2cc(C(F)(F)F)nc(-n3nc(-c4cccc(C)c4)c(C)c3-c3cccc(C)c3)n2)cc1 | -7% | 1.42 |
| Cc1nc(CNC(=O)c2nc3ccccc3[nH]c2=O)cs1 | 5% | -0.75 |
| Cc1nc(C(=O)Nc2[nH]c(=O)ncc2F)c(-c2ccccc2)o1 | 80% | -7.61 |
| N#Cc1nc2c(C#N)c(N)n(CCc3ccccc3)c2nc1C#N | 88% | -11.87 |
| Cc1ccc(-c2nccn3cc(C(=O)N4CCCCC4)nc23)cc1 | -2% | 0.32 |
| O=C(O)c1ccc2c(NC3CCCC3)ncnc2c1 | -5% | 0.71 |
| CC(C)C(=O)N1CCc2ccc(OCc3nc(C(=O)N(C)Cc4ccccc4)cs3)cc2[C@@H]1c1ccccc1 | 1% | -0.07 |
| C[C@@H](NC(=O)c1ccco1)c1ccccc1 | 0% | 0.04 |
| O=C(c1n[nH]c2c1CCCCCC2)N1CCC(c2nc(C3CCOCC3)no2)CC1 | -3% | 0.4 |
| CCC1=Nc2ccccc2N=C(NC(=O)c2ccc(F)cc2)[C@H]1c1ccc(OC)c(OC)c1 | -11% | 1.75 |
| COc1cc(-c2n[nH]cc2CN(C[C@H]2CCC(=O)N2)C(C)C)cc(OC)c1OC | -18% | 1.93 |
| Cc1cc(=O)[nH]c(-n2nc(C3CC3)cc2NC(=O)C(C)(C)Oc2ccc(Cl)cc2)n1 | 84% | -15.44 |
| Oc1nc(-c2cccc(C(F)(F)F)c2)sc1-c1ccccc1 | 59% | 0.06 |
| Cc1ccc(-c2cc(C(=O)N(Cc3cccs3)[C@H]3CCS(=O)(=O)C3)no2)cc1F | -11% | 2.15 |
| c1ccc(C(c2ccccc2)N2CCN(c3nn4cnnc4c4ccccc34)CC2)cc1 | 81% | -11.8 |
| O=C(NCCc1ccccc1)NC1CCCC1 | -11% | 2.11 |

| SMILES | % Inhibition | Z score |
| --- | --- | --- |
| Cc1nc(C)c(C(=O)OCc2cccc3cccnc23)s1 | -18% | 3.51 |
| CC[C@H](C)NC(=O)c1sc2nc(C)c(C(=O)Nc3ccc(C)cc3C)c(-c3cccs3)c2c1N | 17% | -2.61 |
| CC(NCC(O)Cn1c(-c2ccccc2)c(-c2ccccc2)c2ccc3ccccc3c21)c1ccccc1 (stereo not given) | 88% | -10.69 |
| CC(C)CCn1c(=O)c(-c2ccc3ccccc3n2)cc2ccccc21 | -1% | 0.07 |
| Cc1cccc(S(=O)(=O)Nc2ccc3nc(NC(=O)c4ccccc4)sc3c2)c1 | 37% | -0.65 |
| COc1ccccc1N(C)Cc1c(C)noc1C | 7% | -0.98 |
| CCc1cccc2c(C3=CCN(c4ccc5nnc(C(F)(F)F)n5n4)CC3)c[nH]c12 | 11% | -2.04 |
| CC(C)c1ccc2ncnc(N[C@H]3CCc4[nH]cnc4C3)c2c1 | 96% | -17.94 |
| COc1ccccc1CCNC(=O)c1ccccc1N1CCC(NS(=O)(=O)c2ccc(F)cc2)CC1 | 11% | -1.5 |
| O=C(Cn1nnc2ccccc21)N(Cc1ccccc1)C1(C(=O)Nc2ccc3c(c2)OCO3)CCCCC1 | 50% | -5.71 |
| COc1ccnc(C(=O)N(Cc2cnn(C)c2)C(C)C)c1 | -10% | 1.37 |
| CN(C)c1ccc(C(=O)Nc2ccccc2-c2cn3c(n2)CCCC3)nn1 | -10% | 1.93 |
| COc1ccc(CN2C(=O)c3cc(-c4ccc(OC)cc4)nn3C[C@@]2(C)C(=O)NCc2ccccc2)cc1 | 6% | -0.96 |
| COc1ccc(Cl)cc1C(=O)Nc1cc(C2CC2)nn1-c1nc(C)cc(=O)[nH]1 | 63% | -6.61 |
| CC1(C)CC(C)(C)c2ccccc2CN1 | 3% | -0.41 |
| CCC[C@H]1CN(C(=O)c2cccc3cn[nH]c23)CCN1CCOC | 4% | -0.6 |
| Oc1ccccc1-c1cnc(C(F)(F)F)s1 | 93% | -17.09 |
| O=C(O)c1cccc(-c2noc(C3CC3)n2)c1 | 11% | -1.45 |
| CC1CCN(c2nccnc2Oc2ccc(C(=O)NCc3ccco3)cc2)CC1 | -1% | 0.13 |
| CC(C)c1cc(NCCCn2ccnn2)nc(N)n1 | -5% | 0.75 |
| CCCN(C(=O)Nc1cc(Cl)ccc1OC)c1nc(-c2ccc(C3CCCCC3)cc2)cs1 | -14% | 2.04 |
| C[C@@H](C1CC1)N(CC(=O)Nc1ccc(F)cc1F)C1CC1 | -12% | 1.76 |

| SMILES | % Inhibition | Z score |
| --- | --- | --- |
| Cc1ccc(CS(=O)(=O)N2CCC3CCN(C)CC32)c(F)c1 (stereo not given) | -7% | 1.13 |
| CC(C)Oc1ccccc1[C@H]1Nc2ccccc2C(c2ccccc2)(c2ccccc2)O1 | -1% | 0.21 |
| C#CCCCCC(=O)Nc1ccc(C#N)cn1 | 4% | -0.84 |
| COc1cccc([C@H]2CC(O)=Nc3c2ncn3-c2cccnc2)c1OC(C)C | 28% | -3.13 |
| CS(=O)(=O)CCc1ccc(N[C@H]2CCc3ccc(F)cc32)cc1 | -8% | 1.03 |
| CCN(CC)C[C@H](O)COc1ccc(Cl)cc1Cl | 9% | -1.14 |
| Cc1cccc(NC(=O)CN2CC(=O)NC[C@H]2c2ccccc2)c1C | -6% | 0.77 |
| CCC[N+]1(CC#C[C@@](O)(c2ccccc2)C(C)(CC)CC)CCCCC1 | 54% | -8.65 |
| CCC(C)C(NC(=O)C1CCC(C)CC1)C(=O)NC1CCN(Cc2ccccc2)CC1 (stereo not given) | -3% | 0.32 |
| Cc1ccc(Nc2nc(N)nc(Cn3cnc(C)c3C)n2)cc1 | -3% | 0.51 |
| Brc1ccc(-c2nc(Cn3ccnn3)co2)cc1 | -11% | 1.68 |
| O=C(Nc1onc2c1CCC2)c1cccc2ccccc12 | 20% | -2.27 |
| Cc1cc(C)n2c(C(=O)NCCNS(=O)(=O)c3ccc(Cl)cc3)nnc2n1 | -9% | 1.16 |
| CN(Cc1cccnc1)C(=O)c1csc(NC(=O)c2ccc(Cl)cc2Cl)n1 | -12% | 1.69 |
| Cc1nn(C)c(Cl)c1-c1nc2c([nH]1)c(C)nn2C1CCCCC1 | 1% | -0.09 |
| COc1cc(NC(=O)N2Cc3cn[nH]c3CC(C)(C)C2)c(C)c(OC)c1 | 13% | -1.52 |
| O=C(CN1CCC(O)CC1)N1CCC(c2ccccc2)=N1 | -5% | 1.01 |
| O=C(NC1CCCCC1)c1nn(-c2ccc(F)cc2)c2ccccc2c1=O | -15% | 2.13 |
| CCOC(=O)N1CCC(NC(=O)c2coc(NC(=O)Cc3c(C)noc3C)n2)CC1 | 18% | -2.53 |
| CCN(C(=O)c1cc(N)ccc1Cl)C(C)C | 6% | -0.81 |
| Cn1cnnc1[C@H]1CCCN(S(=O)(=O)N2CCCCC2)C1 | -6% | 0.88 |
| CC(C)(C)c1cc(NC(=O)CCCc2ccccc2)n([C@H]2CCS(=O)(=O)C2)n1 | -2% | 0.38 |

| SMILES | % Inhibition | Z score |
| --- | --- | --- |
| CN(C)c1ccc(NC(=O)Cc2cnn(-c3ccccc3)c2)cn1 | -12% | 1.6 |
| c1[nH]nnc1CCN1CCOC[C@@H]1CC1CCOCC1 | 5% | -1.02 |
| NC(=NCc1ccc(Cl)cn1)N1CCN(c2nccs2)CC1 | -4% | 0.42 |
| CCCN1C(=O)c2ccccc2N2C(=O)CC[C@@]12C(=O)Nc1ccccc1 | 88% | -14.36 |
| COc1ccc(-c2nn(-c3ccccc3F)cc2CN2CCOCC2)cc1 | -19% | 3.28 |
| Cc1cc(CS(=O)(=O)[C@@H](C)C(=O)NCc2ccccc2)on1 | -12% | 2.41 |
| O=C1c2cc(Nc3ccccc3)c3c4c(cc(Nc5ccccc5)c(c24)C(=O)N1c1ccccc1)C(=O)N(c1ccccc1)C3=O | 3% | -0.42 |
| CC(=O)N1CCC(N2CCC[C@H](C(=O)c3ccc4c5c(cccc35)CC4)C2)CC1 | -11% | 1.6 |
| O=C(c1cccc2cc[nH]c12)N1C[C@@H]2[C@H](C1)[C@H]1CC[C@@H]2O1 | 18% | -1.92 |
| Cc1nc2cc(NC(=O)[C@@]3(C)CCCN(C(=O)c4ccccc4)C3)ccc2o1 | 55% | -8.5 |
| Cc1nn(-c2ccccn2)c(O)c1C(c1ccccc1)c1c(C)nn(-c2ccccn2)c1O | 96% | -9.38 |
| CCc1nc2cc(N3CCC(C(=O)Nc4ccc5c(c4)OCO5)CC3)cnc2nc1CC | 73% | -0.75 |
| COc1cc(C(=O)Nc2[nH]c(=O)ncc2F)ccc1Cl | 76% | -11.96 |
| Cc1noc2ncnc(N3CCC4(CC3)CC(=O)N(Cc3ccccc3)C4)c12 | -6% | 0.71 |
| CCCN1CCN(CCCNC(=O)c2cc3cc(S(=O)(=O)N(C)C)ccc3n2CC)CC1 | -15% | 2.13 |
| Nc1nc(N2CCN(Cc3ccc(F)cc3)CC2)cc([C@H]2C[C@@H](N)C2)n1 | 16% | -2.35 |
| Cc1ccc(C(=O)Nc2ccc(N3CCCN(C(=O)C4CCCC4)CC3)c(C(=O)N3CCCCC3)c2)cc1 | -4% | 0.58 |
| Cc1cc(C)cc(NC(=O)c2c(C)sc3ncnc(N4CCCC4)c23)c1 | -2% | 0.31 |
| O=C(c1nc2ccccc2[nH]1)N1CCN(c2ccccc2F)CC1 | -1% | 0.23 |
